# Results published in article PMC4336329 (PLoS ONE, 2015).
# Screen size: about 310,000 compounds; about 14,000 (4.5%) showed an effect of 50% or more. The effect is printed as a negative number. This excerpt belongs to a sample that is enriched for strong results.
# Biological target: human ether-à-go-go-related gene (hERG) potassium channel (human, UniProt Q12809)
# Assay: primary screen, population patch clamp on CHO cells stably expressing hERG; higher = less effect of the substance
# 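Also: peak tail current of the secondary pulse compared with the same well before compound.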
# human ether-à-go-go-related gene (hERG) potassium channel, sequence (Q12809 whole entry, looked up): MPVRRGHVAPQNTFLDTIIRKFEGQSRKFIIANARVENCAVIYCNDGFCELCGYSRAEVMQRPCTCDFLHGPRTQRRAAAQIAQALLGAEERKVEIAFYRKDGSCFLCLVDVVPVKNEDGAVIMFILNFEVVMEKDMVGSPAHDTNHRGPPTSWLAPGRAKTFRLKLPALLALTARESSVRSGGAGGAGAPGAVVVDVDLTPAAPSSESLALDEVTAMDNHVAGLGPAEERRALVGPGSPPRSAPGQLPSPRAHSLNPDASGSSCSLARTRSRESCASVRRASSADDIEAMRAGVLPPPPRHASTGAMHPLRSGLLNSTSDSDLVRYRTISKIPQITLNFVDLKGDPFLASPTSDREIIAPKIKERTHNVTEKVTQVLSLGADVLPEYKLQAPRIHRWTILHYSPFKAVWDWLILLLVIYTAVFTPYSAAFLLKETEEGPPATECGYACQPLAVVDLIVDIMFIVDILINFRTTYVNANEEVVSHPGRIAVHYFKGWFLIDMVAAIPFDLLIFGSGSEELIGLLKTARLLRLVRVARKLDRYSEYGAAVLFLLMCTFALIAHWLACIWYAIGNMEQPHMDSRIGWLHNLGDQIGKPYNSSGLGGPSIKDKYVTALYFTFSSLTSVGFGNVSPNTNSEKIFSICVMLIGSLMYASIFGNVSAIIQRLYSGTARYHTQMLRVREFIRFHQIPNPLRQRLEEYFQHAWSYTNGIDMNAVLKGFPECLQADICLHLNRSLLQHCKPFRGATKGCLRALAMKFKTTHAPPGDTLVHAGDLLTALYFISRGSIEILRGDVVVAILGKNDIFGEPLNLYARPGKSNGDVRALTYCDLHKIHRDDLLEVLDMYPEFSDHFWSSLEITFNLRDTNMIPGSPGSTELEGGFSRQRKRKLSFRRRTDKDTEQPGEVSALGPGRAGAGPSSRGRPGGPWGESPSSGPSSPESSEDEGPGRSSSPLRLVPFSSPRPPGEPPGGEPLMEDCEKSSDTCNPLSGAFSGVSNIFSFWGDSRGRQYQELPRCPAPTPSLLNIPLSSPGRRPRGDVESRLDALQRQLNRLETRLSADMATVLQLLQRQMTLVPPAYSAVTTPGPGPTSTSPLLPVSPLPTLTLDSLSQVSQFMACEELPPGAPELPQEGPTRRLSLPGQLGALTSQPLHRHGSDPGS
row,Compound,"hERG current change (%, negative = inhibition) at 10uM"
1,CCOC(=O)c1cnc2ccc(OCC)cc2c1NCc1ccccc1OC,4.45%
2,CC(NC(=O)c1ccc(Cl)cc1)C1CC2CCC1C2 (stereo not shown),2.08%
3,CC(NC(=O)NC1CCCCC1)C(c1cccs1)N1CCN(C)CC1 (stereo not shown),-8.03%
4,COc1ccc(/C=C/c2c([N+](=O)[O-])c(=O)n(C)c(=O)n2C)c(OC)c1OC,13%
5,CCN(CC)c1ccc(N=Cc2c(O)[nH]c(=O)[nH]c2=O)cc1,-1.25%
6,CCSc1nnc(NC(=O)C2CCCCC2C(=O)OCC(F)(F)C(F)F)s1 (stereo not shown),17.9%
7,O=c1c2ccccc2nc2c3ccccc3c(NCCO)nn12,-7.34%
8,O=C(NCCc1ccc(Cl)cc1)C1CCN(S(=O)(=O)N2CCCCC2)CC1,-5.98%
9,COc1ccc(-c2csc(NC(=O)Cc3ccccc3F)n2)cc1OC,2.29%
10,O=C(/C=C/c1ccco1)Nc1cc(Cl)ccc1C(=O)O,-10.3%
11,CCCCC(=O)OCC(=O)Nc1ccc(C)c(F)c1,14.6%
12,Cc1sc2nc(C(C)C)nc(SCC(=O)N3CCN(C(=O)c4ccco4)CC3)c2c1C,-72.3%
13,COc1ccc(OC)c(CNc2nc3ccccc3n2CCN2CCCCC2)c1,-72.4%
14,COC(=O)C1=C(N)Oc2cc(N(C)C)ccc2C1c1ccccc1OC (stereo not shown),-84.3%
15,CCCn1c(=O)c2ccccc2n2c(SCc3c(C(=O)OCC)oc4ccccc34)nnc12,-43.5%
16,CN(CC(=O)Nc1c(Cl)cccc1Cl)C(=O)C1CCN(C(=O)Nc2ccccc2)CC1,11.5%
17,CCN1CCN(C(=S)Nc2sc(C)c(-c3ccccc3)c2C(=O)OC)CC1,15.3%
18,O=C(O)c1ccc2ccccc2c1O.OCc1cc(C(O)CNCCCCCCOCCCCc2ccccc2)ccc1O (stereo not shown),-45.5%
19,C=CCn1cc(C(=O)NCc2cccnc2)c(=O)c2cc(S(=O)(=O)N(CC)CC)ccc21,-74.4%
20,CNCc1c(OCc2ccccc2)ccc2ccccc12.Cl,-34.1%
21,Cc1nc(SCC(=O)NC2CCCCC2C)c(C#N)c(C)c1C (stereo not shown),-7.03%
22,CSc1ccc(C(=O)C2CCCN(Cc3cccc4nccnc34)C2)cc1 (stereo not shown),-82.8%

row,Compound,"hERG current change (%, negative = inhibition) at 10uM"
1,CCCCCc1cc(=O)oc2c(C(CCN(CC)CC)c3cc(OC)c(OC)c(OC)c3)c(OC)cc(OC)c12 (stereo not shown),-38.2%
2,O=C(NC1CCCC1)C(c1cc2c(cc1[N+](=O)[O-])OCO2)N1CCCC1 (stereo not shown),20.6%
3,CC(C)(C)NC(=O)C(c1ccc(F)cc1)N(Cc1ccccc1Cl)C(=O)c1ccn[nH]1 (stereo not shown),25.6%
4,C=CCNC(=O)c1ccc(OC)cc1,-12%
5,COc1ccc(C2C(C(=O)OCC(=O)N3CCCCC3)CCC(=O)N2c2ccc(OC)cc2)cc1 (stereo not shown),-13.3%
6,C/C(Cn1nnc2ccccc21)=N\OC(=O)c1cc(F)c(F)cc1Cl,-80.5%
7,CCCN(CCC)C(=S)Nc1cc(C(=O)OC)ccc1C(=O)OC,-38.2%
8,COc1cc(/C=N/NC(=O)CCN2CCN(c3ccccc3)CC2)cc(OC)c1OC,-22.2%
9,COc1ccc(N2CCN(C(=O)c3ccc(S(=O)(=O)NCc4ccco4)cc3)CC2)cc1,-54.7%
10,CCCc1cc(=O)oc2cc(OCC(=O)NCCCN3CCOCC3)c(Cl)cc12,-73%
11,N#Cc1ccc(OCC(O)CS(=O)(=O)c2ccccc2)cc1 (stereo not shown),-21%
12,S=C(Nc1ccccc1)Nc1ccc(OCc2ccccc2)cc1,-0.702%
13,O=C(Nc1ccc(CN2CCCCC2)cc1)c1ccc(Br)o1,-33%
14,O=C(O)C(=O)O.OC(CNC1CCCc2ccccc21)COc1ccc2ccccc2c1 (stereo not shown),-72.3%
15,Cc1nc(NC(=O)C(Cl)Cl)sc1C(=O)N(C)C,5.44%
16,S=C1NC(c2ccccc2)=NCN1c1ccc(Br)cc1,-12.9%
17,COC(=O)Cn1ccc2cc(S(=O)(=O)N3CCCCC3)ccc21,-8.73%
18,CCOc1cc(/C=C2/C(=N)N3C(=NC2=O)SN=C3S(=O)(=O)C(C)C)ccc1OC(=O)c1ccco1,3.02%
19,COc1ccc(-n2c(CN3CCN(c4ccccn4)CC3)nc3ccc([N+](=O)[O-])cc3c2=O)c(OC)c1,-55.5%
20,COC(=O)c1ccc2c(=O)n(Cc3ccc4c(c3)OCO4)c(SCC(=O)N3CCCC3)nc2c1,-52.4%
21,COc1ccc(C(=O)N/C(=C\c2ccc([N+](=O)[O-])cc2)C(=O)NC(CCSC)C(=O)O)cc1 (stereo not shown),9.2%
